Records with an inconclusive call do not appear. Unmarked numbers belong to inactive results. Calls come from the whole dose curve.
Assay: qHTS for Inhibitors of Cell Surface uPA Generation: Wild-type Protective Antigen (WT-PrAg) Counterscreen for Cherry-picked Compounds; note: 0% is about no effect
Settings: cells, WT protective antigen toxicity counterscreen; series mostly up to 115 µM; activity (protection): at the top concentration

Q: For `CN(CC(=O)NCCCn1ccnc1)S(=O)(=O)c1ccc(Cl)cc1`, which “activity (protection)” value is on record?
A: 0.0947%

Q: For `CC1CCC(NC(=O)c2nn(C)c3c2CS(=O)(=O)c2ccccc2-3)CC1` (stereo not given), which “activity (protection)” value is on record?
A: -1.64%

Q: With `CCC(COC)NC(=O)CCc1nnc(Cc2c[nH]c3ccccc23)o1` (stereo not given) as the molecule, how does the “activity (protection)” value read?
A: -0.706%

Q: Which “activity (protection)” value does the source give for `CCC(NC(=O)Cc1c(C)c2c(cc(C)c3c(C)c(C)oc32)oc1=O)C(=O)O` (stereo not given) here?
A: -2.27%

Q: Which “activity (protection)” value does the source give for `CCOC(=O)c1c(NC(=S)NC)sc2c1CCCC2` here?
A: -0.204%

Q: With `COc1ccc(-c2nn(CCC#N)cc2C(=O)Nc2ccccc2)cc1OC` as the molecule, how does the “activity (protection)” value read?
A: -0.28%

Q: Which “activity (protection)” value does the source give for `CCC(C(=O)NCc1ccc(C)cc1)c1ccccc1` (stereo not given) here?
A: 0.409%

Q: For `COc1ccc(NS(=O)(=O)c2cc(NS(=O)(=O)c3cc(C(=O)O)ccc3OC)ccc2C)cc1`, which “activity (protection)” value is on record?
A: 0.066%

Q: Which “activity (protection)” value does the source give for `CCC1=NN(C(=O)C(=O)Nc2ccc(OC)cc2)C(O)(C(F)(F)F)C1` (stereo not given) here?
A: -0.449%

Q: Which “activity (protection)” value does the source give for `CC(=O)Oc1ccccc1C(=O)Nc1ccccc1C(=O)N1CCCC1` here?
A: -0.405%

Q: For `COCCNC(=S)N(CCc1c(C)[nH]c2ccccc12)Cc1ccco1`, which “activity (protection)” value is on record?
A: -1.52%

Q: With `CC(C)(C)OC(=O)NCCCCCNC(=O)c1[nH]cnc1C(=O)Nc1ccc(Cl)cc1` as the molecule, how does the “activity (protection)” value read?
A: -1.37%

Q: With `O=C(O)c1ccc(-n2nnnc2SCc2cccc(Br)c2)cc1` as the molecule, how does the “activity (protection)” value read?
A: -1.44%

Q: With `COc1ccccc1N1CCN(CC(=O)c2c(C)[nH]c3ccccc23)CC1` as the molecule, how does the “activity (protection)” value read?
A: 3.92%

Q: Which “activity (protection)” value does the source give for `CC1Cc2nc(SCC(=O)N3CCCC3)n(C)c(=O)c2S1` (stereo not given) here?
A: -2.11%

Q: With `COc1ccc(NS(=O)(=O)c2c(C)n(C)c(=O)n(C)c2=O)cc1OC` as the molecule, how does the “activity (protection)” value read?
A: -1.24%

Q: For `CC1=CC(C)C(C[N+]2(C)CCCCC2)C(C)C1` (stereo not given), which “activity (protection)” value is on record?
A: -0.96%

Q: For `COc1cc(C2/C(=C(\O)c3ccc4c(c3)CC(C)O4)C(=O)C(=O)N2CC2CCCO2)cc(OC)c1OC` (stereo not given), which “activity (protection)” value is on record?
A: -0.464%

Q: With `CNC(=O)[C@@H]1CCC(=O)N1` as the molecule, how does the “activity (protection)” value read?
A: -1.22%

Q: For `CC(C)(C)S(=O)(=O)N1C[C@H]2CC/C=C\C/C(c3ccccc3)=C\2[C@@H]1CCO`, which “activity (protection)” value is on record?
A: -0.255%

Q: With `Cc1ccc(S(=O)(=O)NCC(=O)N/N=C/c2ccc(Cl)cc2)cc1` as the molecule, how does the “activity (protection)” value read?
A: -1.05%

Q: With `O=C(N/C(=C\c1cccc([N+](=O)[O-])c1)C(=O)N1CCOCC1)c1ccc([N+](=O)[O-])cc1` as the molecule, how does the “activity (protection)” value read?
A: 0.117%

Q: For `CCN(CC)c1ccc(C=NCCc2ccc(S(N)(=O)=O)cc2)cc1`, which “activity (protection)” value is on record?
A: -1.25%

Q: Which “activity (protection)” value does the source give for `Cc1c(C(=O)N2CCN(S(=O)(=O)c3cccs3)CC2)oc2ccc(F)cc12` here?
A: -0.128%

Q: Which “activity (protection)” value does the source give for `CC(C)(C)OC(=O)N(Cc1ccccc1)Cc1ccccc1OCc1cccc(NC(=O)C2CC2)c1` here?
A: -1.87%

Q: For `NC(=O)c1ccc(NC(=O)CN2CCN(S(=O)(=O)c3ccc4ccccc4c3)CC2)cc1`, which “activity (protection)” value is on record?
A: 1.81%

Q: With `c1cncc(C2CCCCN2)c1` (stereo not given) as the molecule, how does the “activity (protection)” value read?
A: 0.201%

Q: For `COc1ccc2c(c1)c1nnc(SCC(=O)Nc3ccccc3F)nc1n2C`, which “activity (protection)” value is on record?
A: -0.789%

Q: With `COc1ccc2nc(C)cc(Nc3ccccc3O)c2c1` as the molecule, how does the “activity (protection)” value read?
A: -2.51%

Q: Which “activity (protection)” value does the source give for `CCOc1cc(N2CCOCC2)c(OCC)cc1NC(=O)c1[nH]c(C)c(C(C)=O)c1C` here?
A: -1.39%

Q: Which “activity (protection)” value does the source give for `O=C(N/N=C/c1cccs1)c1ccco1` here?
A: -1.72%

Q: With `O=[N+]([O-])c1ccccc1C=NNC(=S)NN=Cc1ccccc1[N+](=O)[O-]` as the molecule, how does the “activity (protection)” value read?
A: -1.76%

Q: With `CC(C)N1CCc2c(sc(NC(=O)CCc3ccccc3)c2C(N)=O)C1` as the molecule, how does the “activity (protection)” value read?
A: 4.95%

Q: With `CCOC(=O)C1CCN(S(=O)(=O)c2c[nH]c(=O)[nH]c2=O)CC1` as the molecule, how does the “activity (protection)” value read?
A: -0.301%

Q: With `COC(=O)Cc1c(C)c2ccc(OCC(=O)N3CCCC(C)C3)c(C)c2oc1=O` (stereo not given) as the molecule, how does the “activity (protection)” value read?
A: -1.64%

Q: For `Fc1ccc(N2CCN(c3nc(CN4CCOCC4)nc4scc(-c5ccccc5)c34)CC2)cc1`, which “activity (protection)” value is on record?
A: -1.42%

Q: Which “activity (protection)” value does the source give for `Cc1cc(N2C(=O)C(O)=C(C(=O)c3ccco3)C2c2ccc(Cl)cc2)no1` (stereo not given) here?
A: -2%

Q: For `CC1CS(=O)(=O)CCN1N=Cc1ccc([N+](=O)[O-])o1` (stereo not given), which “activity (protection)” value is on record?
A: -2.06%

Q: Which “activity (protection)” value does the source give for `COc1cc(CCC(=O)OCC(=O)Nc2ccc(C)cc2Br)cc(OC)c1OC` here?
A: -1.19%

Q: For `COc1cc(NC(=O)COC(=O)c2cc(S(=O)(=O)N3CCCCC3)ccc2Cl)c(C)cc1[N+](=O)[O-]`, which “activity (protection)” value is on record?
A: 0.664%

Reference: PubChem BioAssay AID720518 (National Center for Advancing Translational Sciences (NCATS), 2013)
